Assay outcomes as filed in PubChem.
MITF act = increases MITF-driven TRPM1 promoter luciferase signal | SK-MEL-5 TRPM1-promoter luciferase, 24 h; % of positive control, neutral wells = 0 | 300,000 tested, 0.75% active | activation, % at 12.5 µM;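 active = mean activation of at least 80% with every replicate also reaching 80%; inconclusive = mean reaches 80% but some replicate falls short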;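 also: 0% = neutral control wells and 100% = parthenolide positive control wells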
N-glyco inh = blocks N-linked glycosylation in D54 reporter cells; reporter increase, % at 12.5 µM; 360,000 tested, 0.23% active; AID 588692; D54 ERlucT glycosylation luciferase reporter, 24 h; percent of 100 nM tunicamycin response;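 active = mean luciferase reporter signal, scaled so untreated is 0 and the glycosylation-blocking control 100, at or above a set limit in every replicate; inconclusive = mean reaches the limit but not every replicate does; inactive = mean below the limit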;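 also: luciferase carries N-glycosylation sites so blocking glycosylation raises the light; 0% = median of neutral control wells and 100% = median of 100 nM tunicamycin wells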
Wnt bcat act = activates Wnt/beta-catenin signaling in a reporter cell assay. 300,000 tested, 1.2% active. activator, plate reader. AID 743398. activation, % at 9.35 µM; in the data active = activation above about 30%, passing the limit was not always enough; inconclusive = no clear call, values can overlap the other calls;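 also: 0% = neutral control wells and 100% = positive control wells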
esBAF inh = blocks esBAF chromatin remodeling in mouse ES cells | Bmi1-luciferase knock-in reporter, 24 h; 100% = twice the neutral-well signal | 350,000 tested, 2% active | reporter increase, % at 12.5 µM; in the data active = activation above about 40%; inconclusive = no clear call, values can overlap the other calls;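 also: 0% = median of the plate's neutral control wells and 100% = double that signal; a rise in the Bmi1 reporter signal indicates esBAF inhibition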
PfHsp90 yeast 2 = reduces growth (ATP signal) of yeast expressing P. falciparum Hsp90 | AID 504621 | 310,000 tested, 0.32% active | inhibition, % at 9.4 µM | S. cerevisiae expressing PfHsp90, BacTiter-Glo ATP, 48 h; yeast lacking PDR1 and PDR3 efflux regulators;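 active = every replicate shows inhibition above about 80%, whatever the replicate mean, limit read from the data; inconclusive = mean inhibition reaches the set limit but some replicate falls short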;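 also: 0% = DMSO neutral controls and 100% = 20 µM radicicol positive controls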
Vif inh = HIV Vif inhibition; HEK293T cells, Vif self-association by quenched fluorescence, imaging, 24 h; inhibition, % at 7.49 µM; 340,000 tested, 0.35% active; in the data active = inhibition above about 50%, passing the limit was not always enough; inconclusive = no clear call, values can overlap the other calls; inactive = below about 31%
* hit, by the source's call. Rows were chosen to be rich in hits. Some 3% of all compounds tested hit in one or more screens of this group.

How did CCOC(=O)c1ccc(P(=O)(c2ccccc2)c2ccccc2)cc1 do in these assays?
MITF act: 1.8; N-glyco inh: 0.1; Wnt bcat act: -1.2; esBAF inh: -3.0; PfHsp90 yeast 2: 9.4; Vif inh: -12.4

Results for COc1ccc(CSCCN)cc1Cl ?
MITF act: 0.2; N-glyco inh: 2.7; Wnt bcat act: 1.6; esBAF inh: 7.2; PfHsp90 yeast 2: 7.6; Vif inh: 4.4

How did CCC(C)n1ncn(-c2ccc(N3CCN(c4ccc(OCC5COC(Cn6cncn6)(c6ccc(Cl)cc6Cl)O5)cc4)CC3)cc2)c1=O (stereo not drawn) do in these assays?
MITF act: -12.7; N-glyco inh: -9.2; Wnt bcat act: -4.6; esBAF inh: -3.0; PfHsp90 yeast 2: 92.2*; Vif inh: -14.7

Results for O=C(C[C@H]1CC[C@H]2[C@@H](COC[C@H](O)CN2C(=O)Nc2ccc(Cl)cc2)O1)NCCc1ccncc1 ?
esBAF inh: 19.8

How did CC1(Cc2ccc(Cl)c(Cl)c2)C(=O)Nc2ccc(S(=O)(=O)NC3CCCCC3)cc21 (stereo not drawn) do in these assays?
N-glyco inh: -5.9; Wnt bcat act: -1.4; esBAF inh: 9.0

How did NS(=O)(=O)c1ccc(Nc2ccc([N+](=O)[O-])c3nonc23)cc1 do in these assays?
MITF act: -3.6; N-glyco inh: -1.1; Wnt bcat act: 0.5; esBAF inh: -4.9; PfHsp90 yeast 2: -15.0; Vif inh: -2.6

Results for O=C(N/N=C/c1ccsc1)c1ccc2c(c1)OCO2 ?
MITF act: 86.3*; N-glyco inh: -4.2; Wnt bcat act: 13.8; esBAF inh: 48.6*; PfHsp90 yeast 2: 9.8; Vif inh: -2.0

What do the screens show for `O=C(Nc1ccc2nc(N3CCOCC3)sc2c1)c1ccc(F)cc1`?
MITF act: 15.0; N-glyco inh: 2.9; Wnt bcat act: -1.8; esBAF inh: 8.0; PfHsp90 yeast 2: -6.5; Vif inh: -3.8

What do the screens show for `Cc1noc(C)c1NC(=O)N(C)C[C@@H]1Oc2ccc(NS(=O)(=O)c3ccc(Cl)cc3)cc2CC(=O)N([C@@H](C)CO)C[C@@H]1C`?
esBAF inh: -4.4

Results for O=C(Nc1ccsc1C(=O)O)c1ccc(Cl)cc1 ?
MITF act: 14.6; N-glyco inh: -1.3; Wnt bcat act: 15.4; esBAF inh: 60.6*; PfHsp90 yeast 2: 19.4; Vif inh: -6.6

Results for CC(C)=CCC/C(C)=C/CNC(=O)C[C@H]1C[C@H](C(=O)N2CCCCC2)[C@@]2(CCc3ccccc3)c3[nH]c4cc(CCC(=O)N(C)C)ccc4c3CCN2C1=O ?
MITF act: -41.3; N-glyco inh: -0.6; Wnt bcat act: 0.5; esBAF inh: 52.3*; PfHsp90 yeast 2: -26.7; Vif inh: -5.0

What do the screens show for `Cc1cccc(NC(=O)CCSc2ccccc2)c1C`?
MITF act: 16.3; N-glyco inh: -1.1; Wnt bcat act: 52.3*; PfHsp90 yeast 2: -0.9; Vif inh: 1.0

Results for O=C(Nc1cccc(Cl)c1Cl)c1csc([C@@H]2O[C@H](CO)[C@@H](O)[C@H]2O)n1 ?
N-glyco inh: -0.4; Wnt bcat act: 19.0; esBAF inh: 50.1*; Vif inh: -5.5

What do the screens show for `Cc1ccc(NC(=O)c2cc(-c3cccs3)on2)cc1`?
N-glyco inh: 1.8; Wnt bcat act: 55.7*; esBAF inh: 31.4; Vif inh: -2.7

How did Cc1ccc2sc(-c3ccc(NC(=O)CCN4C(=O)c5ccccc5C4=O)cc3)nc2c1 do in these assays?
Wnt bcat act: 73.1*

How did O=[N+]([O-])c1ccc2oc(/C=C/c3ccc(O)cc3)nc2c1 do in these assays?
N-glyco inh: 1.6; Wnt bcat act: 11.1; esBAF inh: 41.9*; Vif inh: 19.3

Results for CC1=CC(C)(C)N(S(=O)(=O)c2ccc(F)cc2)c2ccccc21 ?
MITF act: -38.1; N-glyco inh: 0.7; Wnt bcat act: -5.0; esBAF inh: -15.4; Vif inh: -15.1

How did CO[C@@H]1CC[C@H]2CCOc3ccc(C#N)cc3C(=O)N(C)C[C@@H](c3ccccc3)CC(=O)N(C)C[C@H]1O2 do in these assays?
esBAF inh: -1.9

Results for O=C(COc1ccc2c(-c3ccccc3)cc(=O)oc2c1)N[C@@H](Cc1c[nH]c2ccc(O)cc12)C(=O)O ?
N-glyco inh: 50.1*; Wnt bcat act: -0.2; esBAF inh: 3.6; PfHsp90 yeast 2: 3.4; Vif inh: -9.6

What do the screens show for `Cc1ccc(NC(=O)c2ccc(C(C)(C)C)cc2)cc1[N+](=O)[O-]`?
MITF act: 120.9*; N-glyco inh: 3.8; PfHsp90 yeast 2: -34.6; Vif inh: 4.8

How did COc1ccccc1C(=O)Nc1nnc(SCC(=O)Nc2ccc3c(c2)oc2ccccc23)s1 do in these assays?
MITF act: 54.1; N-glyco inh: -6.7; Wnt bcat act: 49.0*; PfHsp90 yeast 2: -1.0; Vif inh: 0.8

How did CCOC(=O)c1n[nH]c2ccccc12 do in these assays?
MITF act: 4.3; N-glyco inh: -1.0; esBAF inh: 10.0; Vif inh: -1.4

How did COc1cccc(OCc2cc(C(=O)NCCc3cccc(C)n3)no2)c1 do in these assays?
MITF act: 2.1; N-glyco inh: 2.4; Wnt bcat act: 0.5; esBAF inh: 4.7; PfHsp90 yeast 2: 11.5; Vif inh: -0.8

What do the screens show for `O=C(Nc1ccc2c(c1)Cc1ccccc1-2)c1ccco1`?
MITF act: 151.2*; N-glyco inh: -10.9; Wnt bcat act: 48.2*; esBAF inh: 6.9; PfHsp90 yeast 2: 13.4; Vif inh: -1.9

What do the screens show for `O=C(/C=C/c1nc2ccccc2s1)N1CCCCCC1`?
MITF act: 100.4*; N-glyco inh: -6.5; Wnt bcat act: 10.2; esBAF inh: 32.4; PfHsp90 yeast 2: 0.5; Vif inh: 3.6

How did Nc1ccc(-c2c3ccc(=O)cc-3oc3cc(O)ccc23)c(C(=O)O)c1 do in these assays?
MITF act: 6.1; N-glyco inh: 0.2; esBAF inh: 0.0; PfHsp90 yeast 2: -15.5; Vif inh: 72.8*

How did COC(=O)CSC(C(=O)Nc1ccc(C)c(C)c1)c1ccccc1 (stereo not drawn) do in these assays?
MITF act: 28.5; N-glyco inh: -0.2; Wnt bcat act: 34.8*; esBAF inh: -1.3; PfHsp90 yeast 2: -52.0; Vif inh: -1.5

How did CSc1ccc(/C=C(\C#N)C(=O)NC2CCCCC2C)cc1 (stereo not drawn) do in these assays?
MITF act: 1.1; N-glyco inh: 14.4; Wnt bcat act: -1.8; PfHsp90 yeast 2: 9.2; Vif inh: -8.3

Results for CCOc1ccccc1OCCCC(=O)Nc1nc2ccccc2[nH]1 ?
MITF act: 4.8; N-glyco inh: 0.0; Wnt bcat act: -0.3; PfHsp90 yeast 2: -19.7; Vif inh: 12.1
